Here are results for 40 targets from the supplement of paper PMC11001985.

A number with no mark means an inactive call.

Sequence of UniProt Q9P2B2 (Q9P2B2 whole entry): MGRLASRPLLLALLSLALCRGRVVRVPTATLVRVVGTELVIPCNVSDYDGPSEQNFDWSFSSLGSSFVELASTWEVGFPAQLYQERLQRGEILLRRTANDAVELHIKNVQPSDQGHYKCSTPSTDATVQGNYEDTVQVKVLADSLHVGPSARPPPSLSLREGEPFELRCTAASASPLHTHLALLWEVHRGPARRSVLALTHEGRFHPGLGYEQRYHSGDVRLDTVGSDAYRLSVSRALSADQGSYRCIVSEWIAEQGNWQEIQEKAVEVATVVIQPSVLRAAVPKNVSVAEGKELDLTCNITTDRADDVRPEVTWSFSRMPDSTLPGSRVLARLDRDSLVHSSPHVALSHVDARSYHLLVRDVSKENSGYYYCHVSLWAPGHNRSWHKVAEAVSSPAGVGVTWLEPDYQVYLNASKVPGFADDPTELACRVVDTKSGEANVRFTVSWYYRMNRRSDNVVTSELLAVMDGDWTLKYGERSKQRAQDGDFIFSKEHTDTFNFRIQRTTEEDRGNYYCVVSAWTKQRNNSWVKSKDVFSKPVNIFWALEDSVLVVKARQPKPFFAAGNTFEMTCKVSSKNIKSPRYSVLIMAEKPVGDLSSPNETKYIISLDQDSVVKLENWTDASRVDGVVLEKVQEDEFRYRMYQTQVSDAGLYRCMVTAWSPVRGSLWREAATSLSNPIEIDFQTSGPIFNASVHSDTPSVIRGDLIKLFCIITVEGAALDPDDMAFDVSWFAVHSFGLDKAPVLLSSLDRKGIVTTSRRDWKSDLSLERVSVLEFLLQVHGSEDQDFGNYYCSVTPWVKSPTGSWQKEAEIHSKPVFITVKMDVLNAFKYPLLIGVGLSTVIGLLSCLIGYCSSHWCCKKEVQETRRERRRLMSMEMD
Sequence of UniProt P07942 (P07942 whole entry): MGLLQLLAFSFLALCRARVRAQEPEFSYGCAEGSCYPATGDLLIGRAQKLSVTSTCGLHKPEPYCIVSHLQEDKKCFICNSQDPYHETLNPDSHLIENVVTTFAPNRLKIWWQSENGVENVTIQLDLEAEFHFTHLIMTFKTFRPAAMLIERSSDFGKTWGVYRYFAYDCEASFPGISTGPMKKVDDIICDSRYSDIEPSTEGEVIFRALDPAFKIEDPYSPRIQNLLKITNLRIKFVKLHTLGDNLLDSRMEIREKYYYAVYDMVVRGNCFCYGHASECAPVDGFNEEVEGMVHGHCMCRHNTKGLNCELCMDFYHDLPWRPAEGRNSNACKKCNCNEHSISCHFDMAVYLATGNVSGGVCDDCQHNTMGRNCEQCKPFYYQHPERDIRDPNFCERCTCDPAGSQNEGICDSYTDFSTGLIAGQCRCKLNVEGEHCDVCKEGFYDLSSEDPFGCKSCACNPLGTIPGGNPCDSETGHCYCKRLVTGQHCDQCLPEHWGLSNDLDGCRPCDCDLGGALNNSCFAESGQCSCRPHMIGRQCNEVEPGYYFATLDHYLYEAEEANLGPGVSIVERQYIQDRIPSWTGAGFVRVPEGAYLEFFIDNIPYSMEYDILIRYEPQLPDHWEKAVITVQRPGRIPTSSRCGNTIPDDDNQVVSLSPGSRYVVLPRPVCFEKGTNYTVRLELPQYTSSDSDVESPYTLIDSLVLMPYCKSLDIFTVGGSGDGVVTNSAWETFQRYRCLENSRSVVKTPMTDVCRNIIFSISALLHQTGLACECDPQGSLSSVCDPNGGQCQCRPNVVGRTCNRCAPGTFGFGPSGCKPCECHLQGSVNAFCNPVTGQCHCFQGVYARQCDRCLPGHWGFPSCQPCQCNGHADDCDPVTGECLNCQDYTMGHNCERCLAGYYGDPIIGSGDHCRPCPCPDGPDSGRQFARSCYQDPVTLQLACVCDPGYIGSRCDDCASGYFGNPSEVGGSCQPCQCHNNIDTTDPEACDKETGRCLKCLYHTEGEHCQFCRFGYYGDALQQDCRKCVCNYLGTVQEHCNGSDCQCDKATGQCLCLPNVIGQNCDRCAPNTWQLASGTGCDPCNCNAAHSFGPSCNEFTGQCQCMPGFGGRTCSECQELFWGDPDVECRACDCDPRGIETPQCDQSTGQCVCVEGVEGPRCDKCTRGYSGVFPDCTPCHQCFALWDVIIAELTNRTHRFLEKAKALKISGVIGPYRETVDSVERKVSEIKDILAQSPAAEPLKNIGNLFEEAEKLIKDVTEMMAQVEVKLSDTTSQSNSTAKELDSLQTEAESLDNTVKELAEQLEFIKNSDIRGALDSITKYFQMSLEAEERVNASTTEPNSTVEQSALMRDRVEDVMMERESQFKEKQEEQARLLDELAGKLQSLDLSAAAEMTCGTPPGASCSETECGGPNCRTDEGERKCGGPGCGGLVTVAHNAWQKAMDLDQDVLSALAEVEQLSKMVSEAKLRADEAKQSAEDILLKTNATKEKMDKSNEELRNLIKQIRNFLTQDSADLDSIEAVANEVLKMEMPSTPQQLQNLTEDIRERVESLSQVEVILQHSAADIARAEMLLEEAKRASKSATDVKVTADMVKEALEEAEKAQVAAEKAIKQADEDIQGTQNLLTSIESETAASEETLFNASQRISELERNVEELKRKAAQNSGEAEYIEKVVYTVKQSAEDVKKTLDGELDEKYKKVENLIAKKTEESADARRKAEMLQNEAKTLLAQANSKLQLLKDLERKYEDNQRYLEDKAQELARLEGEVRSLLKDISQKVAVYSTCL
Sequence of UniProt P23229 (P23229 whole entry): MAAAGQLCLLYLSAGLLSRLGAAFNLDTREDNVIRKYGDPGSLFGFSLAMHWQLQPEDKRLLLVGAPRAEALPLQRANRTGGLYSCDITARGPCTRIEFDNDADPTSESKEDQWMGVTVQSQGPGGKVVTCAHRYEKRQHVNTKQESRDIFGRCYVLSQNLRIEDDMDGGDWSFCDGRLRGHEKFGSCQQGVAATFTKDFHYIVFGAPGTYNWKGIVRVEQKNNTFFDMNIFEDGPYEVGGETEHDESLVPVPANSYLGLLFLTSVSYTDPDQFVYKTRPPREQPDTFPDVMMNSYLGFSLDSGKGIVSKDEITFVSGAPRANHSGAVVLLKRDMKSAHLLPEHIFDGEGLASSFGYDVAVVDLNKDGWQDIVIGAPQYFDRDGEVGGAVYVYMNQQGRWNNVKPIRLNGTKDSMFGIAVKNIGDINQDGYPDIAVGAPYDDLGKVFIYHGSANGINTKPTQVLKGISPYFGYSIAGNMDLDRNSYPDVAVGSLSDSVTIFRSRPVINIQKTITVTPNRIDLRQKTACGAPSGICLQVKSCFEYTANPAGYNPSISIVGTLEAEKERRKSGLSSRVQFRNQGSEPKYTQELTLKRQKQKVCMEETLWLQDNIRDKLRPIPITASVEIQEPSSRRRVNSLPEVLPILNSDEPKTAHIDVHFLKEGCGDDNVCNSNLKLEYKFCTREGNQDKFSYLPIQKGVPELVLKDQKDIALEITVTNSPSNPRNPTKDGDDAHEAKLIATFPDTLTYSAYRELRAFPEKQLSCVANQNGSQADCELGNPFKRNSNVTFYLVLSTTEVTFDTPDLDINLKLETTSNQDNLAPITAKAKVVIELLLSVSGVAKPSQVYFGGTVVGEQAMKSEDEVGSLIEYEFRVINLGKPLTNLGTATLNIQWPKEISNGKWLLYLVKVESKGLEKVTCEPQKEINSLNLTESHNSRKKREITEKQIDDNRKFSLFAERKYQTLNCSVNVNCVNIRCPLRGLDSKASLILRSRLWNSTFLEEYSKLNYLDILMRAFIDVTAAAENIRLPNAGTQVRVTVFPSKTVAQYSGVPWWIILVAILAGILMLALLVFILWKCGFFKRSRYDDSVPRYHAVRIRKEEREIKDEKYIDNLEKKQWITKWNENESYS
Sequence of UniProt Q96J84 (Q96J84 whole entry): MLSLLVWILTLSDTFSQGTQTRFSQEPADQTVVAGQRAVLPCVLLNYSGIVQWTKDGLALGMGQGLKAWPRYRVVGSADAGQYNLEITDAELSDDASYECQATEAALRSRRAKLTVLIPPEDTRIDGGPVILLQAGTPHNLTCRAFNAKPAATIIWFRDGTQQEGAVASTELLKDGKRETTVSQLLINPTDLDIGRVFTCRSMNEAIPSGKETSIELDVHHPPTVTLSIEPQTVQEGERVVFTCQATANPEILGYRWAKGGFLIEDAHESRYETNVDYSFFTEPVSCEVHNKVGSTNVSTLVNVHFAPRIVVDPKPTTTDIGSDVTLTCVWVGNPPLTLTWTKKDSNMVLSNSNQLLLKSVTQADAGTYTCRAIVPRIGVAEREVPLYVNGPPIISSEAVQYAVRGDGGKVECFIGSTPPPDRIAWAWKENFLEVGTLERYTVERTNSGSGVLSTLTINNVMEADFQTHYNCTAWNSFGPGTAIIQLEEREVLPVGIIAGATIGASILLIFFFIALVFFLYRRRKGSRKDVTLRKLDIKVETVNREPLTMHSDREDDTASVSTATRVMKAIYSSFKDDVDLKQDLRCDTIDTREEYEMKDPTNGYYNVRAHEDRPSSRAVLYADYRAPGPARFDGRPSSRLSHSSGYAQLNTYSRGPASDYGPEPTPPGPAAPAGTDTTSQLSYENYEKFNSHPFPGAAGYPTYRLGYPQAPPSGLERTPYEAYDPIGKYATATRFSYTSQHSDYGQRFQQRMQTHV
Sequence of UniProt P05186 (P05186 whole entry): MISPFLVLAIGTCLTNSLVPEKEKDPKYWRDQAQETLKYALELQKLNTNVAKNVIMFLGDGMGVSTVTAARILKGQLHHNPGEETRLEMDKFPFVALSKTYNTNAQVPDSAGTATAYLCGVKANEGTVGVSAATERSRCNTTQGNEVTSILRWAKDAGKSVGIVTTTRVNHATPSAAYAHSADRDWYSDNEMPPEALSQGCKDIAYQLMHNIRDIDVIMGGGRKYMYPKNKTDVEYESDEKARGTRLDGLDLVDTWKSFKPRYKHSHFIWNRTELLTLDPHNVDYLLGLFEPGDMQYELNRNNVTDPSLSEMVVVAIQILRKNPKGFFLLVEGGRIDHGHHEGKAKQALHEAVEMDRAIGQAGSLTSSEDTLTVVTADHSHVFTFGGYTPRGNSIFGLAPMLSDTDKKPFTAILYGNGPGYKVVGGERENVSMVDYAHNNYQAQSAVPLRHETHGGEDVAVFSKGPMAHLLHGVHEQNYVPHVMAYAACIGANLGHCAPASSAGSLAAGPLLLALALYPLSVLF

Compound in this test: C#CCNC(=O)CCSSCCC(=O)NCCc1ccc(C=O)c(C=O)c1
Kind of test: lysine labeling ratio R10:1 (500 µM / 50 µM probe), SILAC-ABPP in living cells; higher = lower intrinsic lysine reactivity toward the probe, active = 2 or less. The conditions noted are these: HeLa; probe concentrations 500 vs 50 µM. In short, it runs like this: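 For each lysine, R is the median over forward and reverse replicates of the filtered median MS1 peptide ratio of high probe to low probe. The probe, an alkyne-tagged, disulfide-linked lysine probe, was given at 500 µM or 50 µM to living SILAC light and heavy HeLa cells in PBS at room temperature, with label swaps. Values are capped at 20.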
For “ITGB1 (lysine site: K93) (UniProt P05556)”, the “lysine labeling ratio R10:1” value is 2.06.
Next, “HSP90B1 (lysine site: K75) (UniProt P14625)”: 1.47 (active); “CDH13 (lysine site: K178) (UniProt P55290)”: 7.63.
The figure for “CD97 (lysine site: K499) (UniProt P48960)” is 3.84; for “ITGB5 (lysine site: K72) (UniProt P18084)” it is 2.3.
Next, “PAWR (lysine site: K227) (UniProt Q96IZ0)”: 1.06 (active); “SLC39A6 (lysine site: K156) (UniProt Q13433)”: 3.23.
For the target “HNRNPM (lysine site: K388) (UniProt P52272)”, the “lysine labeling ratio R10:1” value was 6.02.
Next, “HSPD1 (lysine site: K523) (UniProt P10809)”: 5.04; “KIRREL (lysine site: K410) (UniProt Q96J84)”: 2.51.
The figure for “GHITM (lysine site: K76) (UniProt Q9H3K2)” is 4.44.
The figure for “TMEM132A (lysine site: K820) (UniProt Q24JP5)” is 2.33.
For “PGAM1 (lysine site: K39) (UniProt P18669)”, the “lysine labeling ratio R10:1” value was 3.67.
On to UniProt P62750 (lysine site: K152), for which the “lysine labeling ratio R10:1” value is 4.64.
As for UniProt P60842 (lysine site: K309), the “lysine labeling ratio R10:1” value was 1.73 (active).
The figure for “PTPRB (lysine site: K718) (UniProt P23467)” is 1.5 (active).
With “PEBP1 (lysine site: K187) (UniProt P30086)”, the “lysine labeling ratio R10:1” value was 2.64.
As to UniProt P05186 (lysine site: K241), the “lysine labeling ratio R10:1” value is 3.23.
As for “PRDX1 (lysine site: K93) (UniProt Q06830)”, the “lysine labeling ratio R10:1” value was 4.52.
The figure for “P4HB (lysine site: K103) (UniProt P07237)” is 4.27; for “RPLP2 (lysine site: K25) (UniProt P05387)” it is 2.1.
The figure for UniProt Q15149 (lysine site: K2411) is 4.67; for “ANP32B (lysine site: K68) (UniProt Q92688)” it is 1.78 (active).
Next, “LAMB1 (lysine site: K1368) (UniProt P07942)”: 1.59 (active).
With “TFRC (lysine site: K344) (UniProt P02786)”, the “lysine labeling ratio R10:1” value is 9.15.
The figure for “ITGA6 (lysine site: K680) (UniProt P23229)” is 2.82; for “PTGFRN (lysine site: K632) (UniProt Q9P2B2)” it is 11.6; for UniProt Q29980 (lysine site: K190) it is 1.17 (active).
The figure for “DSTN (lysine site: K92) (UniProt P60981)” is 2.43; for “DDX5 (lysine site: K470) (UniProt P17844)” it is 4.7; for “ITGA6 (lysine site: K511) (UniProt P23229)” it is 14.7.
The figure for “LAMB1 (lysine site: K1495) (UniProt P07942)” is 4.06; for “CELSR2 (lysine site: K2121) (UniProt Q9HCU4)” it is 2.98; for “LRP1 (lysine site: K3910) (UniProt Q07954)” it is 1.43 (active).
With “MYO1C (lysine site: K404) (UniProt O00159)”, the “lysine labeling ratio R10:1” value was 1.66 (active).
As to “PTGFRN (lysine site: K522) (UniProt Q9P2B2)”, the “lysine labeling ratio R10:1” value is 2.13.
Next, “PTPRF (lysine site: K61) (UniProt P10586)”: 1.48 (active); “GPI (lysine site: K447) (UniProt P06744)”: 2.73; “RPS19 (lysine site: K43) (UniProt P39019)”: 0.56 (active).
The figure for “EEF2 (lysine site: K572) (UniProt P13639)” is 2.79.
